# Among all 320,000 compounds or so, about 22,000 (6.9%) were called active. Inconclusive results (about 27%) are left out. For the sample, actives were picked, then their nearest neighbours and some compounds at random. A number with no mark means an inactive call. The call rests on the fitted dose curve; in most records, active means well fitted inhibition curve with a large enough effect; inconclusive means small, poorly fitted or top-dose-only effect, or another doubt; inactive means no such curve, though single readings can be large or run the other way.
# Test: Primary qHTS for delayed death inhibitors of the malarial parasite plastid, 96 hour incubation
# Conditions: P. falciparum luciferase reporter growth; series mostly up to 28.7 µM; activity change, negative = inhibition: at the top concentration
# Outline: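 Delayed-death screen, second-generation endpoint: infected erythrocytes, 2% hematocrit, 0.05% parasitemia final; 96 hours at 37 C, 5% CO2; luciferase detection reagent; luminescence decrease equals reduced growth.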
# On the % scale 0 is the no-effect control and ±100 the full control effect; potency means the concentration at half of the fitted maximal effect.
Structure (SMILES),"activity change, negative = inhibition",Potency
C#CCOCCOCCOCCNc1nc(N2CCN(C(=O)CCCCCCCCCCNC(=O)Cn3cc(CCCCCN)nn3)CC2)nc(N2CCN(C(=O)CCCCCCCCCCNC(=O)[C@H](CO)n3cc(CCCSC)nn3)CC2)n1,–,1.47 µM (active)
Cc1ccc2c(cnn2C(=O)CCC(=O)NC2CCCC2)c1,-8.16%,–
COc1ccc(C2CC(c3ccc([N+](=O)[O-])cc3)=NN2C(C)=O)cc1 (stereo unspecified),-93.3%,–
COc1ccc(CCN(C(=O)COc2ccccc2)c2nc(-c3ccccc3)cs2)cc1OC,–,11.7 µM (active)
Cc1cccc(S(=O)(=O)CC(=O)Nc2nc(-c3ccccc3)cs2)c1,-14.2%,–
COc1ccc(C(=O)C2CCCN(Cc3ccc4nonc4c3)C2)c(C)c1 (stereo unspecified),3.69%,–
CC(C(=O)NC1CCCCC1)N1C(=O)c2cccc3cccc1c23 (stereo unspecified),-27.6%,–
Cc1cc(NC(=O)C(C)N2C(=O)c3ccccc3S2(=O)=O)no1 (stereo unspecified),50.7%,–
Cc1ccc(C(=O)N2CCCC(c3ccccc3)=N2)cc1,-22.4%,–
NC(=O)c1nsc(C(=O)N(CCCN2CCOCC2)C(C(=O)NC2CCCCC2)c2ccc(Cl)cc2)c1N (stereo unspecified),4.88%,–
Cc1cc2nc3n(c2cc1C)CC1CC(C(=O)NCCC(C)C)N(C)C31 (stereo unspecified),-1.98%,–
CC(C)[C@@H]1COC(c2cccc(C3=N[C@H](C(C)C)CO3)c2)=N1,9.17%,–
Cc1ccccc1OCc1nnc(SCC(=O)N2c3ccccc3Sc3ccc(Cl)cc32)o1,–,13.1 µM (active)
O=C(O)c1cnn2c(C(F)(F)F)cc(-c3ccccc3)nc12,0.482%,–
CCC(=O)N1CCCc2ccccc21,3.25%,–
COc1ccc(CN2CCCC(C(=O)c3ccc(Cl)cc3)C2)cc1Cn1cncn1 (stereo unspecified),–,10.4 µM (active)
Cc1ccc(-c2nc3c(cnn3-c3ccccc3)c(=O)o2)cc1,-5.05%,–
COc1ccc(N2CCN(C3CCCCC3NS(=O)(=O)c3ccccc3)CC2)cc1 (stereo unspecified),19.5%,–
O=C(NCc1ccccn1)C1CCN(S(=O)(=O)c2ccc(Br)cc2)CC1,21.9%,–
CCOC(=O)c1c(CNCc2ccccc2F)c2sc(C)cc2n1C,-9.14%,–
CCCCN(C(=O)C1=NN(c2cc(C)ccc2C)C(=O)CC1)c1c(N)n(CCC)c(=O)[nH]c1=O,-27.3%,–
CCOC(=O)c1ccccc1NC(=O)COC(=O)CCC(=O)N1CCOCC1,-0.129%,–
CC1CC(C)(C)n2c(O)c(N=NC(N)=S)c3cccc1c32 (stereo unspecified),11.4%,–
CCOC(=O)c1c(N)sc2c1CCCC2=O,21.3%,–
COc1ccccc1N1CCN(C(=O)c2c(-c3c(Cl)cccc3Cl)noc2C)CC1,7.48%,–
COCC(=O)N1CCc2ccc(NC(=O)c3ccccc3Cl)cc2C1,-37.8%,–

Structure (SMILES),"activity change, negative = inhibition",Potency
Cn1ccc(=NC=C(C#N)C#N)c2ccccc21,27.4%,–
Cc1csc(NC(=O)CSc2ccc(-c3ccc(F)cc3)nn2)n1,-36.6% [at 1.15 µM],–
NC(=O)c1nnsc1-c1ccc(-c2snnc2C(N)=O)cc1,79.6%,–
COc1cccc(CNC(=O)C2CC(=O)N(C3CCCCCCC3)C2)c1 (stereo unspecified),–,inactive
COc1cc(NC(=O)CN2C(=O)NC(C)(c3ccc(OC(F)F)cc3)C2=O)cc(OC)c1OC (stereo unspecified),9.94%,–
COc1ccccc1C(=O)Nc1ccc(OCc2nnc3c4ccccc4c(C)nn23)cc1,–,9.28 µM (active)
CCOc1ccc(NC(=O)N(CC(C)C)CC(C)C)cc1,3.96%,–
O=C(CNC(=O)Cc1ccccc1)N=Nc1c(O)[nH]c2ccc(Br)cc12,0.113%,–
C=CCc1cc(C)ccc1OCCCn1ccnc1,–,11.7 µM (active)
CCOC(=O)c1sc(=NC(=O)c2ccc(Br)cc2)n(C)c1C,65.4%,–
COc1ccc(NC(=S)N2CCCC(CO)C2)c(OC)c1 (stereo unspecified),-21.4%,–
COc1ccc(C(=O)NCC(c2ccco2)N2CCc3ccccc32)cc1OC (stereo unspecified),-14.9%,–
Cc1ccc(CS(=O)(=O)CCC(=O)NCc2ccc(F)cc2)cc1,-0.448%,–
COc1ccc(-c2c(C#Cc3ccccc3)c3ccccc3n2C)cc1,–,6.57 µM (active)
CCOc1ccc(S(=O)(=O)N2CCN(C(=S)NCC3CCCO3)CC2)cc1 (stereo unspecified),–,2.94 µM (active)
Cc1ccc2c(c1)N(CC(=O)N1CCC(O)CC1)C(=O)CO2,20.6%,–
COCCCn1c(SCC(=O)Nc2oc(C)c3c(C)n[nH]c(=O)c23)nc2sc3c(c2c1=O)CCC3,-3.96%,–
Cc1csc(=O)n1CCC(=O)OCC(=O)NNC(=O)c1ccc(Br)cc1,-26.8%,–
CCOc1ccc(S(=O)(=O)NCc2ccc3c(c2)OCO3)cc1C,11.5%,–
COc1ccc(CN2C(=O)CN=C2Nc2ccc(C)cc2C)cc1,-3.83%,–
CC(C)[C@H](NC(=O)N1CCn2c1nc1ccccc12)C(=O)NC1CC1,-13%,–
Cc1ccc(-c2cc(C(=O)NCc3cn(C)nc3C)c3cc(Br)ccc3n2)cc1,–,13.1 µM (active)
O=C(Nc1ccccc1C(=O)N1CCCCCC1)c1ccccc1Cl,21.4%,–
COc1ccc(-n2c(C)cc(C(=O)COC(=O)c3cc(OC)c(OC)cc3NC(=O)c3cccs3)c2C)cc1,–,2.62 µM (active)
O=C(Nc1ccccc1C(=O)Nc1ccncc1)c1ccc([N+](=O)[O-])cc1,32.1%,–

# — PubChem BioAssay AID504834 (National Center for Advancing Translational Sciences (NCATS), 2011)
